Results filed as inconclusive are left out. Where a call stands in place of a potency, no number is given. Calls of active or inactive are those of the source. The call rests on the fitted dose curve; in most records, active means well fitted inhibition curve with a large enough effect; inconclusive means small, poorly fitted or top-dose-only effect; inactive means flat fitted curve, though single readings scatter.
Potency means the concentration at half of the fitted maximal effect.

The experiment has as its system MKL-2. The experiment is described as follows: qHTS assay to identify novel small-molecules to repurpose for Merkel cell carcinoma treatment (AID 1296009). Further: nearly all actives have a fitted effect of over 60% in size. As to conditions: MCC and control cell lines, CellTiter-Glo viability, 72 h; series mostly up to 46 µM. A digest of the protocol: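 qHTS format: cells treated with library compounds in DMSO across 8 (NPC) or 11 (MIPE) concentrations. Readout after 72 hr at 37 degree celsius was CellTiter-Glo luminescence.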
`Cc1cnc(NS(=O)(=O)c2ccc(N)cc2)nc1`: the Potency result is “inactive”.

As for `CC1c2ccccc2CN1NC(=O)c1ccc(Cl)c(S(N)(=O)=O)c1` (stereo not drawn), the Potency result was “inactive”.

In the case of `CCC[C@H](N[C@@H](C)C(=O)N1[C@H](C(=O)O)C[C@@H]2CCCC[C@@H]21)C(=O)OCC`, the Potency entry is “inactive”.

For `CC(C)(C)C1CCC(CC2=C(O)c3ccccc3C(=O)C2=O)CC1` (stereo not drawn), the Potency entry is “inactive”.

Regarding `CCOC(=O)N1CCC(Nc2ccc(Cl)cc2N)CC1`, the Potency is 26.6 µM (active).

`Cc1cccc(N(C)C(=S)Oc2ccc3c(c2)CCC3)c1`: the Potency entry was “inactive”.

Take `CC(C)(c1ccc(O)cc1)c1ccc(O)cc1`: the Potency result is “inactive”.

For the molecule `CC(=O)[C@H]1CC[C@H]2[C@@H]3C=CC4=CC(=O)CC[C@@]4(C)[C@@H]3CC[C@]12C`, the Potency result was “inactive”.

In the case of `O=C(OCCN1CCOCC1)c1cccnc1Nc1cccc(C(F)(F)F)c1`, the Potency result is “inactive”.

With `COC(=O)c1cc(Cl)ccc1NS(=O)(=O)C(F)(F)F`, the Potency result is “inactive”.

In the case of `CC1CC(=O)NN=C1c1ccc(NCC(C)(C)NCC(O)COc2cc(Cl)ccc2C#N)cc1` (stereo not drawn), the Potency entry is “inactive”.

Regarding `c1ccc(C(O[C@H]2CCCN(CCc3ccc4c(c3)OCO4)C2)c2ccccc2)cc1`, the Potency result was “inactive”.

Regarding `O=C(CS(=O)Cc1ccco1)NC/C=C\COc1cc(CN2CCCCC2)ccn1` (stereo not drawn), the Potency entry is “inactive”.

`CCCC(=O)O[C@]1(C(=O)CC)CC[C@H]2[C@@H]3CCC4=CC(=O)CC[C@]4(C)[C@H]3[C@@H](O)C[C@@]21C`: the Potency result was “inactive”.

Take `O=C(CCCl)NCCc1ccccc1`: the Potency entry is “inactive”.

As for `Oc1ccc(CCNCCCCCCNCCc2ccccc2)cc1O`, the Potency is 0.596 µM (active).

Regarding `C[N+]1(C)CCC(OC(=O)C(O)(c2ccccc2)C2CCCC2)C1` (stereo not drawn), the Potency result is “inactive”.

Regarding `CC(=O)Nc1ccn(C2COC(COC(=O)c3ccccc3)O2)c(=O)n1` (stereo not drawn), the Potency result is “inactive”.

In the case of `CC(C)C[C@H](NC(=O)CNC(=O)[C@H](Cc1ccc(O)cc1)NC(=O)[C@H](CO)NC(=O)[C@H](Cc1c[nH]c2ccccc12)NC(=O)[C@H](Cc1cnc[nH]1)NC(=O)[C@@H]1CCC(=O)N1)C(=O)N[C@@H](CCCN=C(N)N)C(=O)N1CCC[C@H]1C(=O)NCC(N)=O` (stereo in doubt), the Potency entry is “inactive”.

With `CCCCCCOC(=O)NC(=N)c1ccc(NCc2nc3cc(C(=O)N(CCC(=O)OCC)c4ccccn4)ccc3n2C)cc1`, the Potency was 15 µM (active).

`Oc1cccc2[nH]ccc12`: the Potency entry was “inactive”.

For the molecule `C[N+](C)(CCOc1ccccc1)Cc1cccs1`, the Potency entry is “inactive”.

On to `COc1cc2nc(Cl)nc(N)c2cc1OC`, for which the Potency result is “inactive”.

For the molecule `CN1CCC(N(Cc2cccs2)c2ccccc2)CC1`, the Potency result is “inactive”.

With `CC[N+](CC)(CC)CCOC(=O)C(C1CCCC1)C1CCCC1`, the Potency was 5.96 µM (active).

`C/C(=N/NC(=O)c1ccncc1)C(=O)O`: the Potency result is “inactive”.

For `C=CCOc1cc(Cl)ccc1C(=O)NCCN(CC)CC`, the Potency entry was “inactive”.

With `CCOc1ncc(F)c(=O)[nH]1`, the Potency result is “inactive”.

These data come from PubChem BioAssay (NCATS).
